Hits are enriched below; roughly 21% of the tested compounds scored in any of these assays.
CHX counter = counter-screen for Shiga toxin inhibitors: cycloheximide protein synthesis inhibition | cell reporter, cycloheximide protein synthesis inhibition counterscreen | max response, % | actives 12% (n = 300,000) | AID 2314; in the data active = max response mostly above about 13%, no sharp cut-off; inactive = mostly below about 14%; note: read at 38.3 µM for the half of the compounds with a filed dose
Shiga inhibitor = Shiga toxin inhibition | inhibition, % at 38.7 µM | actives 9.2% (n = 290,000) | Vero cells, Shiga toxin protein synthesis inhibition reporter | AID 2315; in the data active = inhibition mostly above about 28%, no sharp cut-off; inactive = mostly below about 43%
Pf growth 96h = inhibits malaria parasite growth, 96 h. P. falciparum luciferase reporter growth, 96 h. Potency, µM (series often up to 28.7 µM), actives largely listed as inhibitors. actives 6.9% (n = 320,000). AID 504834
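Plates of compound plus infected erythrocytes (2% hematocrit, 0.05% parasitemia final) incubate 96 hours, 37 C, 5% CO2. Detection reagent added; reduced luminescence from the parasites' luciferase reporter flags inhibition.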
Pf growth 48h = inhibits P. falciparum growth in the first generation, 48 h | Potency, µM (doses to about 28.7 µM), hits mostly inhibitors | actives 5.9% (n = 310,000) | P. falciparum luciferase growth in erythrocytes, 48 h
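Firefly luciferase activity from engineered P. falciparum reports growth; inhibitors lower the luminescent signal. Cultures contained 2% hematocrit erythrocytes at 0.1% final parasitemia.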
NS1 inh = blocks influenza NS1 protein function; Potency, µM (top dose mostly 46.1 µM); actives 0.4% (n = 270,000); calls by dose curve; note: actives are rising curves; nearly all actives have a fitted effect of over 50% in size
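In this qHTS, NS1 from influenza A is expressed in budding yeast, where it slows growth. Cells are switched from glucose to 2% galactose medium (pH 6.0, -URA), treated with compound, and growth recovery is read at OD600.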
A number is an active result; 0 = inactive; ? = inconclusive; - = no result given; + = active, no number; [ ] = another dose, or the depositor's remark. Unless noted, calls come from the whole dose curve; as a rule, active = well fitted inhibition curve with a large enough effect; inconclusive = small, poorly fitted or top-dose-only effect, or another doubt; inactive = no such curve, though single readings can be large or run the other way.

SMILES	CHX counter	Shiga inhibitor	Pf growth 96h	Pf growth 48h	NS1 inh
COc1ccc2c(c1)nc(NCCCO)n2Cc1ccccc1	0	0	0	0	0
COc1ccc(OCC(=O)N/N=C/c2ccc(N(C)C)cc2)cc1	26	0	?	0	-
Cc1ccc(S(=O)(=O)c2cnc(-c3ccccc3)nc2N2CCN(C)CC2)cc1	0	0	10.4µM	?	0
COc1ccc(-n2cc(-c3ccccc3)nc2SC)cc1	47.5	65.2	0	0	0
COc1cccc(C(=O)Nc2cccc3ccccc23)c1OC	20	27	?	0	0
Cc1ccc(N(CC(=O)Nc2ccc3c(c2)OCCO3)S(C)(=O)=O)cc1	54	60	0	0	0
O=C1C2C(c3ccccc3)CC=CC2C(c2ccc3ccccc3c2)N1Cc1ccccc1 (configuration not stated)	0	0	-	-	-
Cc1c(C(=O)Nc2ccccc2F)sc2nc3n(c(=O)c12)CCC3	45.2	95.1	0	0	0
CN(CC(=O)Nc1ccc(N2CCOCC2)cc1)C(=O)c1ccc(O)c(Cl)c1	0	0	0	0	0
Cc1cc(NC(=O)Cc2ccccc2C)no1	0	0	0	0	0
CCCc1ccc(/C=C2\C(=O)c3ccccc3C(O)=C2C(=O)OCC)cc1	20	0	?	4.7µM	0
COc1ccc(-c2nnc3n2N=C(c2ccccc2OC)CS3)cc1	0	0	-	-	-
COc1ccc(NC(=O)CSc2nccn2Cc2ccccc2)c(OC)c1	0	0	0	0	0
Cn1c(=O)c(C(=O)NNC(=O)c2ccccc2Cl)c(O)c2ccccc21	0	0	0	0	0
O=C(CCC(=O)N1CCOc2ccc(Cl)cc21)NCCN1CCOCC1	0	0	0	0	0
CCc1ccc(OCCCOc2ccc(C=O)cc2)cc1	19.0	0	0	-	0
C=CCCN(C(C)C(=O)OC)S(=O)(=O)c1ccccc1Br (configuration not stated)	0	0	-	-	-
O=C(COC(=O)CCC(=O)c1cccs1)Nc1ccc(S(=O)(=O)N2CCOCC2)cc1	0	0	-	0	0
Cc1ccccc1NC(=O)/C(=C/c1ccccc1)c1ccccc1	0	0	0	?	0
CCCCn1c(=N)n(CC(O)COc2ccc(C)cc2)c2ccccc21 (configuration not stated)	0	0	-	2.33µM	0
CN(C(=O)c1cccc(Nc2ccc(-c3ccc4c(c3)OCCO4)nn2)c1)C1CCCCC1	53	64	0	?	?
CCOc1cc(N(CC)CC)ccc1/C=C(/C#N)c1nc2ccccc2[nH]1	27.3	82.2	8.28µM	0	0
CN1c2cccc3cccc(c23)N(C)C1c1cccs1	0	0	?	?	?
Cc1ccc(C2SCC(=O)N2Cc2cn3ccsc3n2)o1 (configuration not stated)	0	0	14.7µM	0	0
Cc1ccccc1CC(=O)Nc1cc(C(C)(C)C)on1	9.7	0	?	0	0
SMILES	CHX counter	Shiga inhibitor	Pf growth 96h	Pf growth 48h	NS1 inh
CCn1cc(/C=C(\NC(=O)c2ccccc2OC)C(=O)NCCCN2CCOCC2)c2ccccc21	0	0	9.3µM	?	0
COc1cccc(NC(=O)CN(C)C(C)C(=O)Nc2ccc(S(=O)(=O)N3CCOCC3)cc2)c1 (configuration not stated)	0	0	4.7µM	5.2µM	0
CC1(c2cccc3ccccc23)NC(=O)N(CC(=O)NC2CCS(=O)(=O)C2)C1=O (configuration not stated)	0	0	0	0	0
CCCCCC(=O)Nc1ncc2c(n1)CC(c1cccs1)CC2=O (configuration not stated)	0	0	?	?	0
O=C1CSc2ccccc2N1Cc1ccc(F)cc1	30.9	0	?	0	0
CSc1ccc(/C=C(\C#N)C(=O)NC2CCCCC2)cc1	0	0	?	0	0
COc1ccc(CCNC(=O)CSc2nc3c(c(=O)n(C)c(=O)n3C)n2C)cc1OC	0	0	?	0	0
COc1cc(/C=C/c2ccc3cccc(O)c3n2)cc(OC)c1OC	33.3	62.6	0	?	0
CCN(Cc1ccc(OC)c(F)c1)C(=O)/C=C/c1ccc(S(=O)(=O)N2CCOCC2)cc1	-	-	9.3µM	10µM	-
N#Cc1ccccc1COC(=O)c1cc(=O)c2ccccc2o1	0	0	0	0	0
CCCN(CCC)C(=O)c1cc(-c2ccc3c(c2)OCO3)nc2ccccc12	0	0	1.65µM	-	0
COc1ccc(C(=O)N2CCN=C2SC)cc1OC	0	0	0	0	0
Cc1ccc(S(=O)(=O)CC(=O)c2ccccc2[N+](=O)[O-])cc1	0	0	0	0	0
COc1ccccc1CN(CC(=O)NCc1ccc2c(c1)OCO2)C(=O)c1ccc2c(c1)OCCO2	0	0	9.28µM	0	0
Cc1nn(CC2CCCCC2)c(N)c1-c1ccccc1	44.1	64.5	?	-	0
CC(=O)Nc1sc(N/N=C/c2ccc(O)cc2)nc1-c1ccc(C)cc1	0	0	?	?	0
CCN(CC)S(=O)(=O)c1cccc(-c2nnc(SCc3nc4ccccc4s3)o2)c1	23	0	?	-	0
O=C(Nn1c(-c2ccc(Br)cc2)nc2ccccc2c1=O)c1ccc([N+](=O)[O-])cc1	0	0	?	0	0
COc1cc(N)c(Cl)cc1C(=O)OCC(=O)N(C)C1CCCCC1	-	-	0	0	-
c1ccc2c(Nc3nnc(-c4ccncc4)s3)cccc2c1	48.0	33.5	0	0	0
O=C(NCc1csc(-c2cccs2)n1)Nc1ccc(F)cc1F	0	0	0	0	0
COc1ccc(-c2csc(NC(=O)C3=NN(c4ccccc4)C(=O)CC3)n2)cc1	23	0	?	?	-
O=C(NCCN1CCOCC1)c1sc2ccccc2c1Cl	23	0	?	0	0
COC(=O)c1c(-c2ccc(C)cc2)csc1NC(=O)C1CC=CCC1C(=O)O (configuration not stated)	0	+	0	0	0
O=C(CN1CCc2ccccc21)NC(=O)NC1CCCCC1	0	0	0	0	0
SMILES	CHX counter	Shiga inhibitor	Pf growth 96h	Pf growth 48h	NS1 inh
COC(=O)CCCCCc1ccc(C(C)=O)s1	12	0	0	0	0
O=C(/C=C/c1ccc(Cl)cc1)NCc1ccncc1	0	0	0	0	0
CC(=NCc1cccnc1)C1=C(O)c2ccccc2C1=O	0	0	0	?	0
CC(C)(C)C(=O)Nc1cccc2[nH]ncc12	0	0	0	0	-
Cc1cccc(/C=N/NC(=O)c2ccc3c(c2)OCCO3)c1O	0	55	?	0	0
CCS(=O)(=O)n1nc(-c2ccc(OC)cc2)nc1N	23	0	0	0	0
CC(Oc1ccc(C#N)cc1)C(=O)Nc1ccc(-n2cnnn2)cc1 (configuration not stated)	-	-	3.3µM	4.7µM	-
Cc1c(C(=O)Nc2ccc(N3CCOCC3)cc2)oc2ccccc12	39.6	96.6	0	0	0
COc1ccc(COc2ccccc2C(=O)NCc2ccccc2)cc1F	0	0	0	0	0
Fc1cccc2sc(Nc3nnc(-c4ccccc4)o3)nc12	27	46	0	0	0
Cc1ccc(C(=O)N/N=C\c2ccncc2)s1	40	53	?	0	0
CCCC(=O)Nc1ccc(C(=O)/C=C/c2ccc(SC)cc2)cc1	0	0	?	?	0
CCCCN(C)C(=S)Nc1ccc2nc(N3CCN(CC)CC3)cc(C)c2c1	0	82	?	?	0
COc1ccc(NC(=O)n2ncc3c(C)cccc32)cc1OC	35.6	63.5	0	0	0
CCN(CC)CCN1C(=O)C(=O)/C(=C(/O)c2cnn(-c3ccccc3)c2C)C1c1ccc(C)o1 (configuration not stated)	47	87	-	0	0
